Experimental data as given in the supplement of paper PMC11732987, “Enantioselective OTUD7B fragment discovery through chemoproteomics screening and high-throughput optimisation” (Communications Chemistry, 2025).

Key:
Assay in all cases: log2 ratio of Biotin-Ahx-Ub-VS probe labelling (fragment/DMSO); higher = less target engagement (more negative = stronger competition), active = hit call of the paper (q ≤ 0.05, log2 ratio ≤ -1)
Settings in all cases: compound concentration: 200 uM; treatment time: 3 h
USP9X = USP9X (UniProt Q93008)
Procedure, shortened: (§1)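 HEK293T lysate in Tris/CHAPS/IGEPAL buffer with protease inhibitors (495 µg per sample) was given fragment at 200 µM or vehicle for 3 h, in triplicate. It then received Biotin-Ahx-Ub-VS at 0.5 µM final for 1 h. Labelled DUBs were NeutrAvidin-enriched, digested with LysC and trypsin, and run by diaPASEF LC-MS/MS. Values are average log2 fragment/vehicle ratios by unpaired t-test on global-median-normalised Spectronaut quantities of proteins with ≥2 unique peptides.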

UniProt O00487 = target: UniProt O00487
Chain of UniProt O00487 (O00487 whole entry): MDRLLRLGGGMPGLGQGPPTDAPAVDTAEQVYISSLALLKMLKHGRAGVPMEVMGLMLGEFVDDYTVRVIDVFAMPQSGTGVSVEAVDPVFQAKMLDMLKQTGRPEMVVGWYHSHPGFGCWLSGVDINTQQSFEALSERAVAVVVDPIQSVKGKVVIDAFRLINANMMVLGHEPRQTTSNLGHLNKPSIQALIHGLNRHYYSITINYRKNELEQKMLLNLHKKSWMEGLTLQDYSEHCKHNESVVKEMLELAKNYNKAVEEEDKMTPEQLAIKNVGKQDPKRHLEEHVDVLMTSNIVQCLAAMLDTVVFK
Procedure, shortened: as §1

UniProt O00507 = target: UniProt O00507
Chain of UniProt O00507 (O00507 whole entry): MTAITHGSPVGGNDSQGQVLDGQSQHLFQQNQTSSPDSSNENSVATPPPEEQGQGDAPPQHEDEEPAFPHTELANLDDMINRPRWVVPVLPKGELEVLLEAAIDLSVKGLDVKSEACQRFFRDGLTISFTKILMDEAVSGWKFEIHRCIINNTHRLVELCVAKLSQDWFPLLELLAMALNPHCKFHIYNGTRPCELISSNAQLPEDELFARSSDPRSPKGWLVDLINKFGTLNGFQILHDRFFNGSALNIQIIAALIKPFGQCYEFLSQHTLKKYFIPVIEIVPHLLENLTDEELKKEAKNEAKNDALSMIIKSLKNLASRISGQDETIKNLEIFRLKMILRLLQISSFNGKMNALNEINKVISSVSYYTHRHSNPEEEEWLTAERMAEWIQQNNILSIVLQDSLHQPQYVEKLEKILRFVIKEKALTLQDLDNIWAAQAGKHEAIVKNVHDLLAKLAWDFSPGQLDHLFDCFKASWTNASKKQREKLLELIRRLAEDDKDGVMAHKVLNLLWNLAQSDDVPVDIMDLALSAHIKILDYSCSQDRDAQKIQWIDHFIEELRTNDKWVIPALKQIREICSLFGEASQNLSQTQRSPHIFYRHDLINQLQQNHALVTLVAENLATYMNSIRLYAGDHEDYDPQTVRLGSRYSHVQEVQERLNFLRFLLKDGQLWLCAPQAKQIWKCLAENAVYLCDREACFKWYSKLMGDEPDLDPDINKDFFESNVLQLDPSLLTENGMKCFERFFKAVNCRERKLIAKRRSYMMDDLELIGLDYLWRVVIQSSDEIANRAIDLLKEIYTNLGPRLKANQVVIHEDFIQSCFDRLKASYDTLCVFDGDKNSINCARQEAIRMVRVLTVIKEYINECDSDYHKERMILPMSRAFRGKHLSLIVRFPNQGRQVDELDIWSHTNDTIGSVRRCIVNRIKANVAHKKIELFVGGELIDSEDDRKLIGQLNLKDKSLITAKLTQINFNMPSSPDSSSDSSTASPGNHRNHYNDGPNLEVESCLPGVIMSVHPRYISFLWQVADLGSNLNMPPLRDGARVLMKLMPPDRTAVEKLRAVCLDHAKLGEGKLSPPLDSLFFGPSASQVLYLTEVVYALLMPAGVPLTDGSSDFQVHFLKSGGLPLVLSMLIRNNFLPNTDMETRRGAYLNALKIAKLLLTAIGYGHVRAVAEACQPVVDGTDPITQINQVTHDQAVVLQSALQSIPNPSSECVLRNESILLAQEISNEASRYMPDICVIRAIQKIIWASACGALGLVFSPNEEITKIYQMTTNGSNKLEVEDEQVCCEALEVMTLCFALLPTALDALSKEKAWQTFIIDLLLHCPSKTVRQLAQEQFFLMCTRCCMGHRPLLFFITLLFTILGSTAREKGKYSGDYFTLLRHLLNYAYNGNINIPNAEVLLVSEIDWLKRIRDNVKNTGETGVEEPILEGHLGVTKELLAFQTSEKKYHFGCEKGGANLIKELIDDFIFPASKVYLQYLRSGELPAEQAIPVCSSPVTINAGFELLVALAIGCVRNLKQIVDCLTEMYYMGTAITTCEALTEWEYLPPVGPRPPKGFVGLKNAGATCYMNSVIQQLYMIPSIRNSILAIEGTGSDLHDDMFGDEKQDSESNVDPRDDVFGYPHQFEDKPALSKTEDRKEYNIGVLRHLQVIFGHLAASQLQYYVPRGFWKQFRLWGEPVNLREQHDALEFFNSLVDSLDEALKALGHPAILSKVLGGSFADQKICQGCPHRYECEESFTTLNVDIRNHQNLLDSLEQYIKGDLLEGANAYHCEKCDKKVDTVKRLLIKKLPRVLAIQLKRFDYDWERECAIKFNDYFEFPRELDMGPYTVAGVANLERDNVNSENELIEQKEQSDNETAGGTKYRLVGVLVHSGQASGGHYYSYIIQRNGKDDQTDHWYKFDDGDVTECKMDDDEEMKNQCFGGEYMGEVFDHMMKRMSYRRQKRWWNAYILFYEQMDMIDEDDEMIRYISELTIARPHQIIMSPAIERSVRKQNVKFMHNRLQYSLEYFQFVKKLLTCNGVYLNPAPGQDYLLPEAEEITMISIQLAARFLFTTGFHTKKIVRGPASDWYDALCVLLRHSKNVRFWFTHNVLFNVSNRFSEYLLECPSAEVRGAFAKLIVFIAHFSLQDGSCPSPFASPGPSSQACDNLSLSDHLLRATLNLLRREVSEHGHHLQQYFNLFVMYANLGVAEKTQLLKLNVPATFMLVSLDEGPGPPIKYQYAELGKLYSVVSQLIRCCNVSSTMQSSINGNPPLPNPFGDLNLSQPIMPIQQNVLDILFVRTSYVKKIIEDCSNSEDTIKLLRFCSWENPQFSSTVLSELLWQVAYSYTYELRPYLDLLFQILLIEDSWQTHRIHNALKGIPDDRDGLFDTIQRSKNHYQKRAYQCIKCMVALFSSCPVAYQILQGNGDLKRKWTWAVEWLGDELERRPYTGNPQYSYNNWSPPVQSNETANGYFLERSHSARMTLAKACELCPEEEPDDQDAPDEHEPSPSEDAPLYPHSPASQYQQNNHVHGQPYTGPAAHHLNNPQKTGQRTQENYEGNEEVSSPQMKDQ
Procedure, shortened: as §1

UniProt P51784 = target: UniProt P51784
Chain of UniProt P51784 (P51784 whole entry): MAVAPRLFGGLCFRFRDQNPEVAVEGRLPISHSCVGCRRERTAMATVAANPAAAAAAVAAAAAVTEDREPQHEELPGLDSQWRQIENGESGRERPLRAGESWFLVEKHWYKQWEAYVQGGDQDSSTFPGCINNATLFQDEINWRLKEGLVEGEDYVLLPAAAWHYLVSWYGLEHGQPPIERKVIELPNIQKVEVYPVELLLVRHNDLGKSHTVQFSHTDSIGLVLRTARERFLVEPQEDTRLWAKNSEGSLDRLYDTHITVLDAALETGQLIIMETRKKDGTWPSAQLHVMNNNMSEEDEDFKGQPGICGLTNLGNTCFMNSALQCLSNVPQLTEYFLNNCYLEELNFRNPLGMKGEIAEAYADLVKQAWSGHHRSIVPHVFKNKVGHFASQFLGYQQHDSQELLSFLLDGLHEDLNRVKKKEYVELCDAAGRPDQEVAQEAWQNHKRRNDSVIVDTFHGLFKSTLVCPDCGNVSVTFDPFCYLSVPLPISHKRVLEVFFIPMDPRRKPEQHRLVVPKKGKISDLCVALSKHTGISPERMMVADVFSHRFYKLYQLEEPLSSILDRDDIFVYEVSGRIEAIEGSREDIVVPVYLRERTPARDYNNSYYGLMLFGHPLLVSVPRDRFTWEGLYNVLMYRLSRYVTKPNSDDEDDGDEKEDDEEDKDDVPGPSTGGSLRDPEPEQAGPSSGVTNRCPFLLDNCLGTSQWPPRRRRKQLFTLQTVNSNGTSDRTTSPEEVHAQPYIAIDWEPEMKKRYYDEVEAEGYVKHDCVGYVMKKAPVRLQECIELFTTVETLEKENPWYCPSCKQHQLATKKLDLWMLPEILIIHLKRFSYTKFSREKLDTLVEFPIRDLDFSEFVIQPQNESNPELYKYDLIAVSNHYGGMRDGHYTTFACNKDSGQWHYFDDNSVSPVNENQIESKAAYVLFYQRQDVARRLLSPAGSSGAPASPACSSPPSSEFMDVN
Procedure, shortened: as §1

UniProt Q5T2D3 = target: T1, UniProt Q5T2D3
T1 sequence (whole entry): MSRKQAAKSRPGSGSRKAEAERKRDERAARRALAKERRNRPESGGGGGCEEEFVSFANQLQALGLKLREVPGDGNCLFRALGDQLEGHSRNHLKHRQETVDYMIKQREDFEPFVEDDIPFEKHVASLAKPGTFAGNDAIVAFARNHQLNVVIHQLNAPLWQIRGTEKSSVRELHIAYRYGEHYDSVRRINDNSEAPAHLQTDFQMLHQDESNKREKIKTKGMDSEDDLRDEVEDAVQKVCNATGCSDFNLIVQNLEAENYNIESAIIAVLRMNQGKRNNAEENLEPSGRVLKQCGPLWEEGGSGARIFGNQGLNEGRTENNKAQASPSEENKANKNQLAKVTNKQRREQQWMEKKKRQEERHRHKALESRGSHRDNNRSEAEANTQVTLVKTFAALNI
Procedure, shortened: as §1

UniProt Q8TE49 = target: T2, UniProt Q8TE49
T2 sequence (whole entry): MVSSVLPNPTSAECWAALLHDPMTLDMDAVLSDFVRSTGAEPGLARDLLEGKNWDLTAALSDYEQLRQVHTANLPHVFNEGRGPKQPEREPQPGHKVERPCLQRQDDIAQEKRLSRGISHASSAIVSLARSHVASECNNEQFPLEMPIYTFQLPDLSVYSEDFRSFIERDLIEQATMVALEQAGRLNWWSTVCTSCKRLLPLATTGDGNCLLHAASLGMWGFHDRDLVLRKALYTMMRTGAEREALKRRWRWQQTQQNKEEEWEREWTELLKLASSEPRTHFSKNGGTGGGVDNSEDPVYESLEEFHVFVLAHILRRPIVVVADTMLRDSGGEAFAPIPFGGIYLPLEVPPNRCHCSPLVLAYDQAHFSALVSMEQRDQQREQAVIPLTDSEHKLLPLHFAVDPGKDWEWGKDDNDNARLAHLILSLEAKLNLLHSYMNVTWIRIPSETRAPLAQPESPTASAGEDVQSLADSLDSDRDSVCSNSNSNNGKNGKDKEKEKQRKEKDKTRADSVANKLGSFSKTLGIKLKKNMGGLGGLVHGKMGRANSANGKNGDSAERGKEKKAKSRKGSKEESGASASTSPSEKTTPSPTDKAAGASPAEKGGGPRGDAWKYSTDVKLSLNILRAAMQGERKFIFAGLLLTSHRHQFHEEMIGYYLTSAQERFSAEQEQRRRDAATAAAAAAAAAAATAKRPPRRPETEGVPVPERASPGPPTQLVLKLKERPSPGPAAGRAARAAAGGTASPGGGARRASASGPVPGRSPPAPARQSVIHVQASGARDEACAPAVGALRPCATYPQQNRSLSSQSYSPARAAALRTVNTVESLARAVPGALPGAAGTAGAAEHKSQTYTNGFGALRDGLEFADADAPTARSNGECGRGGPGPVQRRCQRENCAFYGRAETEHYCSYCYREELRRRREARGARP
Procedure, shortened: as §1

UniProt Q9P2H5 = target: T3, UniProt Q9P2H5
T3 sequence (whole entry): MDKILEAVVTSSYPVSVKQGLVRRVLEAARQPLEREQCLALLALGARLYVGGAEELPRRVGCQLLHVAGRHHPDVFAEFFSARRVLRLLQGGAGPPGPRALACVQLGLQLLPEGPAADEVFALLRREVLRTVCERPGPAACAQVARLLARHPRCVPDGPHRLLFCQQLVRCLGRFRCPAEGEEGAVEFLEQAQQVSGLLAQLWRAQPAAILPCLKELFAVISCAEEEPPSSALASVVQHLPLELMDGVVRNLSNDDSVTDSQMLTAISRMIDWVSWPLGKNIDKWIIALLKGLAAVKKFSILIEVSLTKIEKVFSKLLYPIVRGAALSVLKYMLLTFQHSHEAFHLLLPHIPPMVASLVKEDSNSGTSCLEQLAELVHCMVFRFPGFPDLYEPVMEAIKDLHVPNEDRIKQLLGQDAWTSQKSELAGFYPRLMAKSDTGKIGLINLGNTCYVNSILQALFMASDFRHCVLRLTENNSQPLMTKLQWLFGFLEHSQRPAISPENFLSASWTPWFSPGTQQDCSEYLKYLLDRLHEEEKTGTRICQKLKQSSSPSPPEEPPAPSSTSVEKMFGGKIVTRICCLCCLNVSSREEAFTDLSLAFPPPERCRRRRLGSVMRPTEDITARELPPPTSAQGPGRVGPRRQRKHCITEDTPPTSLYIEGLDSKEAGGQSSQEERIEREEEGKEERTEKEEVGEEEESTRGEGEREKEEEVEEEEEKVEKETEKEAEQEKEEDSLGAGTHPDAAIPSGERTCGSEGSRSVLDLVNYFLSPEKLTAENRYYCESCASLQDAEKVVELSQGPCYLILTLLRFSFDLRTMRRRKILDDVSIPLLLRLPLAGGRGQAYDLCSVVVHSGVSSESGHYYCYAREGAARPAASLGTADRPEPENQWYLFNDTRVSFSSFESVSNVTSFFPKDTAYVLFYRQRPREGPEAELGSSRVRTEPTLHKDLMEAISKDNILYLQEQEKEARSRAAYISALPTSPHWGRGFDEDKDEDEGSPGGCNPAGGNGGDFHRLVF
Procedure, shortened: as §1

UniProt Q9UGI0 = target: T4, UniProt Q9UGI0
T4 sequence (whole entry): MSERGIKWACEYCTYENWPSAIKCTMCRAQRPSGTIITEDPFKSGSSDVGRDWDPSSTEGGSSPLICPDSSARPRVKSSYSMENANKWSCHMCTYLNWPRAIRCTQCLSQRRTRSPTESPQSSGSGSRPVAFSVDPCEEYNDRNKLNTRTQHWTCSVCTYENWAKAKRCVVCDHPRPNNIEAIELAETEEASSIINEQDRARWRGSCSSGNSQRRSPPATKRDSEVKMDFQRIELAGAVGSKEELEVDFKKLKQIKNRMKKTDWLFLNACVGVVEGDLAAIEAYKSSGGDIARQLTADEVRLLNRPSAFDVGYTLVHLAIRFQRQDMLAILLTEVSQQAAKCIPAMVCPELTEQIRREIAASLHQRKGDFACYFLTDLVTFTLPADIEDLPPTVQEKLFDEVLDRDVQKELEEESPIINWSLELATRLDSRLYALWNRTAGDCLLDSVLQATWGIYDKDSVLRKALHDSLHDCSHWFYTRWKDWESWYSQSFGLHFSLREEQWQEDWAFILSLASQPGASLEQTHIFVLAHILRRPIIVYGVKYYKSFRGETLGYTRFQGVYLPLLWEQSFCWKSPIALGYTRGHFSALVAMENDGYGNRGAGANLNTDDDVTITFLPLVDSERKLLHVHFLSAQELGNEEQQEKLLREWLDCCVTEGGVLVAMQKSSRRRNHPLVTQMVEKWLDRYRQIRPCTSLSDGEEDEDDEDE
Procedure, shortened: as §1

YOD1 = target: T5, YOD1 (UniProt Q5VVQ6)
T5 sequence (whole entry): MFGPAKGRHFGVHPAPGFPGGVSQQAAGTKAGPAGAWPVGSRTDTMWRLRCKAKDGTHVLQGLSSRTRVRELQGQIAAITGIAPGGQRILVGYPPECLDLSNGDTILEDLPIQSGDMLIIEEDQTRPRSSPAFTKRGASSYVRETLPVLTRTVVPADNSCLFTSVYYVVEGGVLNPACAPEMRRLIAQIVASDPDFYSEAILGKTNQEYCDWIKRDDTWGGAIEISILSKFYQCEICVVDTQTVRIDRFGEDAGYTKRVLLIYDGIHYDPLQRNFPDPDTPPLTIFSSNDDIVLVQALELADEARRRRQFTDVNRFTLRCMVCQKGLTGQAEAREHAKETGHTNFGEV
Procedure, shortened: as §1

Measured: log2 ratio of Biotin-Ahx-Ub-VS probe labelling

O=C(CCl)NCc1ccc(N2CCOCC2)nc1
inactive: USP9X -0.26 | UniProt O00487 -0.226 | UniProt O00507 -0.134 | UniProt P51784 -0.0382 | UniProt Q5T2D3 -0.374 | UniProt Q8TE49 -0.316 | UniProt Q9P2H5 -0.162 | UniProt Q9UGI0 -0.475 | YOD1 -0.207
